Growth data for 40 compounds are collected here from PubChem BioAssay (NCI).

About 83,000 compounds went through this panel and 20% of them were active in at least one assay; those are over-represented in the sample as a whole.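 Results are percent growth after 48 hours of single-concentration exposure. 100 means growth as in untreated cells, lower positive values show inhibition; negative values down to -100 show cell death.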 Activity calls are given as the source filed them.

The test system of the test is UO-31 renal. Description: NCI-60 one-dose screen, 48 h (100 = growth as untreated, 0 = no growth, -100 = all killed). The conditions noted are these: 10 µM unless noted. How it is done:
Growth inhibition of the UO-31 human tumor cell line is measured as a screen for anti-cancer activity. Cells are grown in 96 well plates and exposed to the test compound for 48 hours. Compounds are tested at a single concentration, which is 10^-5 M for most compounds. The reported endpoint is percent growth (GI% or GIPRCNT), where numbers from 0 - 100% represent growth inhibition, and numbers from -100% - 0 represent cell death. For example, a value of 40 represents 60% growth inhibition. A value of 0 means no net growth occurred over the course of the experiment. A value of -40 indicates 40% of cells at the beginning of the experiment died by the end of the experiment. A value of -100 means all cells are dead at the end of the experiment.
NCI-60 Human Tumor Cell Lines Screen was performed using the standard one-dose NCI protocol, which is described in more detail at https://dtp.cancer.gov/discovery_development/nci-60/default.htm.
Compounds with GIPRCNT values below 10 were considered active. Activity score was based on GIPRCNT using the following formula: […]
Score is 0 for GIPRCNT values of 100 or above, 50 for GIPRCNT values of 0, and 100 for GIPRCNT values of -100.
On to `Cc1[nH]n(C(=O)c2ccncc2)c(=O)c1N=Nc1ccc(S(=O)(=O)Nc2ccncn2)cc1`, for which the growth is 85.1% (inactive).
For `CS(=O)(=O)Nc1cccc(-c2ccc3ncnc(Nc4ccc(F)c(Cl)c4)c3c2)c1`, the growth was 21.1% (inactive).
Take `Cc1cccc[n+]1CCC[n+]1ccccc1C`: the growth was 99% (inactive).
With `CN(C)c1ncc(C#Cc2c(F)cccc2F)c2ccccc12`, the growth is 54.8% (inactive).
Turning to `CCCCCCCCCCCCCCCC(=O)NS(=O)(=O)OC[C@H]1O[C@@H](n2cnc3c(N)ncnc32)[C@H](O)[C@@H]1O`, the growth was -69.8% (active).
As to `CC(=O)Cc1cccnc1`, the growth was 89.8% (inactive).
Then `COc1ccc(-c2nn(-c3ccc(NC(=O)Nc4ccc(Cl)c(C(F)(F)F)c4)cc3)cc2-c2ccncc2)cc1Cl`, with 3.92% (active).
For the compound `CS(=O)(=O)OCC(COS(C)(=O)=O)C(c1ccccc1)c1ccccc1`, the growth is 91.2% (inactive).
With `O=C(Nc1ccc(-n2cc(-c3ccncc3)c(-c3ccc(O)c(Cl)c3)n2)cc1)Nc1ccc(Cl)c(C(F)(F)F)c1`, the growth was 13.6% (inactive).
In the case of `O=C(Nc1cccc(-n2ccc3c(NC(=O)c4ccccc4)ncnc32)c1)Nc1ccc(Cl)c(C(F)(F)F)c1`, the growth was 43.5% (inactive).
Turning to `Nc1nc(Cl)cc(NCCCCNc2cc(Cl)nc(N)n2)n1`, the growth was 96.5% (inactive).
On to `NC(N)=N/N=C/c1ccc([N+](=O)[O-])cc1`, for which the growth is 82.6% (inactive).
For `O=C(O)c1ccc(-n2cc(/C=N/Nc3ccccc3F)c(-c3ccc(O)cc3)n2)cc1`, the growth is 49.1% (inactive).
Then `C=C1C(=O)O[C@H]2[C@H]1CC/C(CNC(=O)/C1=C/CC[C@@]3(C)O[C@H]3[C@H]3OC(=O)C(=C)[C@@H]3CC1)=C\CC[C@@]1(C)O[C@@H]21`, with 95.5% (inactive).
As to `NC(=S)NNC1CCCCC1`, the growth was 72.6% (inactive).
With `COc1ccc2c(c1)OC(N(C(C)=O)C(C)=O)=C(C#N)C2c1ccc(F)cc1` (stereo not given), the growth is 45.8% (inactive).
Consider `COc1cc2nc(C(=O)N3CCCCC3)cc(Nc3ccccc3)c2cc1OC`, for which the growth was 82.4% (inactive).
For the compound `C=CCOc1ccc(/C(Cl)=N/N=C(\Cl)c2cc(OC)c(OC)c(OC)c2)cc1`, the growth was 68% (inactive).
As for `COc1ccc(-c2coc3c(CO)c(O)ccc3c2=O)cc1`, the growth was 24.3% (inactive).
With `CCc1c(C)c2cc3c(c(C)c2oc1=O)OCC(=O)N3`, the growth was 37.3% (inactive).
With `CCN(CC)C(=O)C1CCN(C(=O)c2ccccc2)CC1`, the growth is 89.2% (inactive).
Consider `O=c1c2ccccc2sc2c(N3CCCC3)nc3ccccc3c12`, for which the growth is 97% (inactive).
Turning to `COc1cc(NC(C)CCCN2C(=O)c3ccccc3C2=O)c2ncccc2c1OC` (stereo not given), the growth is 59.4% (inactive).
Turning to `CCCC(=O)Oc1ccc(/C(=C(\C)c2ccc(OC)cc2)c2ccc(OCCN3CCCCC3)cc2)cc1`, the growth was 65.2% (inactive).
Take `COC(=O)c1oc2c(C(C)=O)c(OCCN3CCCCC3)ccc2c1C`: the growth is 84.5% (inactive).
As for `COc1cc(-c2nc3ccccc3s2)ccc1OCc1nc2n(n1)S(=O)(=O)c1ccccc1N2C`, the growth is 72.8% (inactive).
Then `CC1(C)N=C(N)N=C(N)N1c1ccc(F)c(C(F)(F)F)c1`, with 41.8% (inactive); and `Cc1ccc2oc(=O)cc(C3C(C#N)=C(N)Oc4c3ccc3ccccc43)c2c1` (stereo not given), with 72.3% (inactive).
`COc1cccc(-c2nc3sccn3c2-c2ccnc(NCCNC(=O)Nc3cccc(C(F)(F)F)c3)n2)c1`: the growth is 39.7% (inactive).
In the case of `Cc1cc2nc(-c3c(N)ncc(C#N)c3-c3ccc(Cl)cc3)[nH]c2cc1C`, the growth was 77.8% (inactive).
Then `O=C(Nc1ccc(-n2ccc3c(NC(=O)c4ccccc4)ncnc32)cc1)Nc1ccc(Cl)c(Cl)c1`, with 9.15% (active).
The result for `O=C(c1cc(-c2ccc(Cl)cc2)nc2ccccc12)N1N=C(c2ccccc2)CC1c1cc(-c2ccccc2)nn1-c1ccccc1` (stereo not given) reads 70.4% (inactive).
As for `COc1ccc(-c2cnc(-c3ccc(F)cc3)[nH]2)cc1`, the growth was 84.5% (inactive).
With `Clc1ccc(CN2COc3c(ccc4cccnc34)C2)cc1Cl`, the growth was -55.4% (active).
With `CCN(CC)CCN1C(=O)c2c(c3c4ccccc4[nH]c3c3[nH]c4ccccc4c23)C1=O`, the growth was 71.3% (inactive).
Regarding `O=[N+]([O-])c1ccc(NS(=O)(=O)c2cc(Cl)ccc2Cl)c2ccccc12`, the growth is 43% (inactive).
Take `O=C(Nc1cccc(-n2ccc3c(NC(=O)c4ccccc4)nccc32)c1)Nc1cc(C(F)(F)F)cc(C(F)(F)F)c1`: the growth was 12.1% (inactive).
The result for `CCNc1ncnc2n[nH]nc12` reads 98.4% (inactive); that for `COc1ccccc1S(=O)(=O)Nc1ccc2c3c(cc(-c4cnn(C)c4)nc13)C(=O)N2C`, 23.7% (inactive).
Turning to `CC(C)CNCC(=O)Nc1ccc(Cc2ccc(NC(=O)CNCC(C)C)cc2)cc1`, the growth is 38.4% (inactive).
